# Out of some 310,000 compounds screened, about 14,000 (4.5%) showed an effect of 50% or more. Effects have a minus sign here. The full list was thinned out, with strong results kept by preference.
# Target: human ether-à-go-go-related gene (hERG) potassium channel (human, UniProt Q12809)
# Assay: primary screen, population patch clamp on CHO cells stably expressing hERG; higher = less effect of the substance
# 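Also: peak tail current of the secondary pulse compared with the same well before compound.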
# Sequence of human ether-à-go-go-related gene (hERG) potassium channel (Q12809 whole entry, looked up): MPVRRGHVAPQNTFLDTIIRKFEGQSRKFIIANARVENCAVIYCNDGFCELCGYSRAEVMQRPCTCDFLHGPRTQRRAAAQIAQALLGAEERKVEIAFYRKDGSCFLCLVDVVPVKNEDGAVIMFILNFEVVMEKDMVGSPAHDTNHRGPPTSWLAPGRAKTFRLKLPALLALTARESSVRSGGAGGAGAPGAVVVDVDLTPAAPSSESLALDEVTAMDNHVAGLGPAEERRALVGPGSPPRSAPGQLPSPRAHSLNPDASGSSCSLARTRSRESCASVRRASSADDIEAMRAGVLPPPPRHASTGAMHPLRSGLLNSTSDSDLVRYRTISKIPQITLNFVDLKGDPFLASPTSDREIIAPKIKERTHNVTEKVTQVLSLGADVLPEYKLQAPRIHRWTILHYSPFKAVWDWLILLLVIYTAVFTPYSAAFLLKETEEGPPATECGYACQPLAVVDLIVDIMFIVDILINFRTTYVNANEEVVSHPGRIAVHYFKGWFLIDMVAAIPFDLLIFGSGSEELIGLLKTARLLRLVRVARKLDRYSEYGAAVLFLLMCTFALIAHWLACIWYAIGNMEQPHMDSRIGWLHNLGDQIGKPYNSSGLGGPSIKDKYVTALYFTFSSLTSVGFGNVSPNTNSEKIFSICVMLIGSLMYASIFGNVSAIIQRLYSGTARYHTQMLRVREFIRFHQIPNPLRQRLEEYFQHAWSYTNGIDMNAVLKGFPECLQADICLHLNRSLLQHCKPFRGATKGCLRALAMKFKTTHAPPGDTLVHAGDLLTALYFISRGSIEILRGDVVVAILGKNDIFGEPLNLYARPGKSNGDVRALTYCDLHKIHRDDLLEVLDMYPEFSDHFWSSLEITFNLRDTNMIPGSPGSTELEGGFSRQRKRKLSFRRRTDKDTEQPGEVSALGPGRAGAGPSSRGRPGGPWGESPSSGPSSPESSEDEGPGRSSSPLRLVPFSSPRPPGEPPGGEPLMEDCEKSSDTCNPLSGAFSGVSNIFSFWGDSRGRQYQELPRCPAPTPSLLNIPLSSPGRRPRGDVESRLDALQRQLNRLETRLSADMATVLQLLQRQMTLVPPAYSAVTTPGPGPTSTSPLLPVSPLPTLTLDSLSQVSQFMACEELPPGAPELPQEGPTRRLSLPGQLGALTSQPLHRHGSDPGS
row,Compound,"hERG current change (%, negative = inhibition) at 10uM [%]"
1,COCCNC(C(=O)Nc1cc(Cl)cc(Cl)c1)c1ccccc1 (stereo not drawn),-16.4
2,CCCCCc1cc(=O)oc2c(C(CCN3CCN(c4ccccc4)CC3)c3ccc(N(C)C)cc3)c(OC)cc(OC)c12 (stereo not drawn),5.51
3,N#Cc1c(N)c(C(=O)c2ccccc2)n2ccccc12,10.7
4,COc1cc(OC)cc(C(=O)/C=C2\Sc3ccccc3N2C)c1,9.82
5,CCN1CCN(C(c2ccccc2F)c2nnnn2Cc2ccc3c(c2)OCO3)CC1.Cl (stereo not drawn),-37.6
6,Cc1ccccc1NS(=O)(=O)c1ccc2[nH]cc(C(=O)NCCCN3CCOCC3)c(=O)c2c1,14.5
7,O=C(Nc1ccccc1N1CCOCC1)c1cccnc1,15
8,CN(C)CCCn1c2c(c(SCC(=O)Nc3cccc4ccccc34)nc1=O)CCC2,-38.4
9,Brc1ccc(-c2nnc3n2-c2ccccc2CC3)cc1,-41.3
10,c1ccc2c(c1)CCN(Cc1nnnn1Cc1ccc3c(c1)OCO3)C2,-3.1
11,COc1cccc(NCc2ccc([N+](=O)[O-])s2)c1,-51
12,Cc1cc(OC(=O)c2ccc(S(=O)(=O)N(C)C)cc2)c([N+](=O)[O-])c(=O)[nH]1,10.6
13,CC(=O)Nc1ccc(OCc2cnc(Cl)s2)cc1,11.3
14,O=C(Nc1nccs1)c1cc(Cl)ccc1[N+](=O)[O-],-9.55
15,Cc1ccc2nc(-c3ccc4c(c3)OCCO4)cn2c1,-16
16,Nc1ccc2c(c1)C(=O)Cc1ccccc1S2,9.05
17,Cc1ccc2oc(C(=O)Nc3cc(C)on3)c(C)c2c1,-1.98
18,O=C(Nc1ccccc1SCC1CSc2nc3ccccc3c(=O)n21)c1ccccc1 (stereo not drawn),-67.7
19,CCN(CC)S(=O)(=O)c1ccc(N2CCOCC2)c(NC(=O)c2ccc(F)cc2)c1,-72.3
20,FC(F)(F)c1cccc(-c2cc(C3CCNCC3)[nH]n2)c1,-44.3
21,COc1ccc(C[C@@H]2CN3C(=NC[C@@H]3C)N2CCNC(=O)c2ccc(C)c(Br)c2)cc1,-71.4
22,CC1C(=O)N2CCCc3cc(S(=O)(=O)N4CCC(C(N)=O)CC4)cc1c32 (stereo not drawn),7.24
23,CCCCCCn1c(CN2CCN(C(=O)c3ccco3)CC2)nc2c1c(=O)n(C)c(=O)n2C,-65.8

row,Compound,"hERG current change (%, negative = inhibition) at 10uM [%]"
1,CCc1nc(SCC(=O)N2CCN(C(=O)c3ccco3)CC2)c2c3c(sc2n1)CCCC3,-46
2,CC(C)C(=O)Nc1cccc(C(=O)Nc2ccc(S(=O)(=O)Nc3nccs3)cc2)c1,8.32
3,COCCNC(=O)C(c1ccc(F)cc1)N(C(=O)CCC(=O)Nc1ccccn1)c1cccc(C)c1 (stereo not drawn),16.2
4,O=S(=O)(/N=C(/Nc1ccccc1)C(F)(F)F)c1ccccc1,-20.7
5,CCOc1ccc2nc(SCC(=O)NCc3ccc4c(c3)OCO4)[nH]c2c1,-24.2
6,N#Cc1ccc(OCC(=O)N2CCN(S(=O)(=O)c3ccc(Cl)s3)CC2)cc1,-69.5
7,CCOc1ccccc1N1CCN(C(=O)COc2ccc3c(C)cc(=O)oc3c2)CC1,-6.28
8,O=Cc1cn(CCOc2ccccc2)c2ccccc12,4.98
9,CCOc1cc(Br)ccc1S(=O)(=O)NCc1ccccc1,-30.3
10,Cn1nc(C(=O)NCCCN2CCCCC2)c2c1-c1ccccc1S(=O)(=O)C2,-0.878
11,C/C(=N/OCC(=O)NCCCCCCNC(=O)CO/N=C(/C)c1cccs1)c1cccs1,-20.8
12,CCn1c(SCc2ccc(Cl)cc2)nnc1-c1ccccc1,-44.4
13,CCC(=O)N(CCc1ccccc1C)Cc1cc2ccc(C)cc2[nH]c1=O,9.02
14,Clc1cccc(CSc2ccc(-c3cccnc3)nn2)c1,-67.3
15,COc1ccc(N(CC(=O)NCc2ccncc2)S(=O)(=O)c2ccc(C)c([N+](=O)[O-])c2)cc1,-50.9
16,Cc1nc2ccccc2c2oc(C(=O)NCCN3CCN(C)CC3)cc12,12.4
17,CCCCCNCc1ccc(Br)cc1.Cl,-33.3
18,COCCn1c(C(=O)N2CCCC2)cc2c1C[C@H]1CN(C(=O)c3ccccc3)[C@@](Cc3ccc(F)cc3)(C(=O)OC)[C@@H]21,-39.3
19,CNS(=O)(=O)c1ccc(OC)c(-c2nnc3c4ccccc4c(C)nn23)c1.Cl,7.8
20,CCc1ccc(NC(=O)C2CCCN(S(C)(=O)=O)C2)cc1 (stereo not drawn),21.3
21,COC(=O)c1ccc(NC(=O)CCN2CCN(c3ccccc3)CC2)cc1,-28.9
22,CCOC(=O)N1CCN(C(=O)COc2cccc3c2CCN(Cc2cccc(C)c2)C3=O)CC1,-53.6
23,CCc1cc2ccc(OC)cc2nc1SCC(=O)N1CCN(C(=O)c2ccco2)CC1,-49.1

row,Compound,"hERG current change (%, negative = inhibition) at 10uM [%]"
1,CCCCN1C2=NC(c3ccccc3)CN2c2ccccc21.Cl (stereo not drawn),-69
2,C=CCn1c(SCc2csc(C)n2)nc2sc3c(c2c1=O)CCCCC3,-8.41
3,O=C(Nc1ccc(F)cc1)c1ccc2c(=O)n3c(nc2c1)CCCCC3,-51.8
4,CCOC(=O)C(NC(=O)CC)(Nc1ccccc1)C(F)(F)F (stereo not drawn),21.9
5,COc1ccc(S(=O)(=O)N2CCN(C3CCN(Cc4ccccc4)CC3)CC2)cc1,-59.4
6,Cc1ccc(C(=O)C2(C)C3c4cc(Br)ccc4OC(=O)C32C(=O)c2ccco2)cc1 (stereo not drawn),15.8
7,Cc1cc(Cl)ccc1OCC(=O)NCCCn1ccnc1,-29.8
8,CN(C)CCn1c2c(c(SCC(=O)Nc3cccc4ccccc34)nc1=O)CCCC2,-40.4
9,O=C(CSc1nnnn1-c1cccc2ccccc12)Nc1ccc(N2CCOCC2)c(Cl)c1,2.68
10,Cc1ccccc1S(=O)(=O)Cc1ccc(C(=O)NCCN(CC(C)C)CC(C)C)o1,-43.6
11,COc1ccc(S(=O)(=O)NCC(c2cccnc2)N2CCN(C)CC2)cc1C (stereo not drawn),-62.9
12,COc1ccc(OC)c(C2=Nn3c(nnc3-c3ccncc3)SC2)c1,-24.3
13,CCc1nc2ccc(C(=O)NCCc3ccc(OC)c(OC)c3)cc2nc1CC,-0.0865
14,COc1cccc(NC(=O)CCC(=O)NCc2ccco2)c1,17.2
15,Cc1cc(C)cc(NC(=O)C(OC(=O)c2ccc(NC(=O)CC#N)cc2)c2ccccc2)c1 (stereo not drawn),-6.68
16,COc1ccc(OC)c(CN2CCN(Cc3cccc4ccccc34)CC2)c1.O=C(O)C(=O)O,-65.2
17,COc1cc2c(cc1OC)CN(Cc1ccc(OC)c(C)c1OC)CC2,-43.6
18,COc1ccc(/C=N/NC(=O)c2ccncc2)cc1CN1CCCc2ccccc21,-26.1
19,O=C(CN1CCN(C/C=C/c2ccccc2)CC1)Nc1ccc(F)cc1F,-78.1
20,O=C(CCNS(=O)(=O)c1cccc2nsnc12)NCCc1ccccc1,-4.18
21,CNC(=O)CSc1nc2nn(-c3ccccc3)c(=O)c-2c2n1CCCCC2,-37.2
22,Cc1ccc(CNCCc2ccccc2F)cc1.Cl,-31.8
23,COc1ccc(-n2nc3c(c2NC(=O)c2ccc(Br)cc2)CS(=O)C3)cc1 (stereo not drawn),-50.8

row,Compound,"hERG current change (%, negative = inhibition) at 10uM [%]"
1,Cc1noc(/C=C/c2ccco2)c1S(=O)(=O)N1CCC(C(=O)N(C)Cc2ccccc2)CC1,-4.68
2,COc1ccc2[nH]c(C(=O)N3CCC(n4nccc4NC(=O)C4CC4)CC3)c(C)c2c1,-30.4
3,O=C(CN1C(=O)c2ccccc2C1=O)NCC(=O)OCC(=O)c1ccc(Cl)cc1,16.2
4,O=C(Nc1cccc(C(F)(F)F)c1)C1CCCN1S(=O)(=O)c1cccc2cccnc12 (stereo not drawn),-12.4
5,COc1cccc(CN(C(=O)Cn2nnc(-c3ccccc3F)n2)C(C(=O)NC(C)(C)C)c2ccncc2)c1 (stereo not drawn),-18.7
6,O=C(CCCOc1ccccc1)Nc1ccc(Br)cc1,22.3
7,Cc1ccc(-c2noc(CCC(=O)Nc3ccccc3N3CCN(C)CC3)n2)cc1,-33.7
8,COc1cc(C(=O)OCC(=O)NC(=O)C2CCCCC2)ccc1OC(F)F,15.8
9,O=C(OCc1nnc(-c2ccc([N+](=O)[O-])cc2)o1)C1CCN(C(=O)c2ccc(F)cc2)CC1,-76
10,CCn1c(NCc2cccc(OC)c2OC)nc2ccccc21,-21
11,CCc1ccc(Nc2n[n+](-c3ccccc3)c(-c3c(Cl)cccc3Cl)s2)cc1.[Cl-],-27.5
12,Cc1cc(Cl)ccc1OCC(=O)NNC(=O)C1CCN(c2ncnc3sc(C)c(C)c23)CC1,5.64
13,CN(c1ccccc1)S(=O)(=O)c1ccc(C(=O)Nc2ccncc2)cc1,-9.83
14,COc1ccc(CC2(CO)CCN(Cc3cccc4nccnc34)CC2)cc1,-70.9
15,COc1ccc(/C(=N\O)c2ncc(C(F)(F)F)cc2Cl)cc1,-3.33
16,CCOC(=O)Cn1cc(C(=O)c2ccccc2F)c2ccccc21,-71
17,COc1ccc(CN(C)C(=O)Cc2ccc(S(=O)(=O)N3CCOCC3)s2)cc1OC,7.58
18,Cn1c(=O)c2c(nc(N/N=C/c3cccnc3)n2Cc2ccc(F)cc2)n(C)c1=O,-16.8
19,CCN1CCN(Cc2oc(CO)cc(=O)c2O)CC1,-4.6
20,COc1ccccc1NC(=O)N1CCN(c2ccc(F)cc2)CC1,-18.7
21,O=C(c1ccc(Br)o1)N1CCN(c2ccc3nnc(-c4ccc(F)cc4)n3n2)CC1,-46.4

# Source: PMC4336329 (PLoS ONE, 2015)
